Consider 15 compounds from PubChem BioAssay (NCI).

Molecules are shown by their SMILES. Several values for one entry are separate records, joined by “and”; a condition that tells them apart may be missing. Equal entries are not always repeated. The panel holds about 79,000 compounds, 15% with a hit somewhere; the sample as a whole holds those more often. Activity calls are given as the source filed them. No stated cut-off is given here; in the data, active means growth inhibition above about 70%; inactive means the rest.

A short description of this assay: NCI Yeast Anticancer Drug Screen. Data for the rad50 strain (AID 155).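 Further: 0% = growth of vehicle-only cultures of the same strain.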 Conditions: S. cerevisiae rad50 strain growth inhibition, hits give high values; at 50.0 µM unless noted. Put shortly:
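Inhibition values express reduced yeast growth in compound-treated cultures relative to vehicle-treated controls.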
In the case of `COC(=O)C1(CC(=O)c2c(C)[nH]c3ccccc23)NC(=S)NC(=O)C1C#N` (stereo not given), the growth inhibition is -6.35% (inactive).
With `O=C1NC(N/N=C\C(O)C(O)C(O)CO)=N/C1=C/c1ccc(Cl)cc1` (stereo not given), the growth inhibition was 43.2% (inactive) and 45.5% (inactive).
With `O=c1[nH]c2cc(Cl)c([N+](=O)[O-])cc2o1`, the growth inhibition is 12.1% (inactive).
The figure for `COc1cccc(-c2cc(=O)c3cc(C)cnc3[nH]2)c1` is -17.2% (inactive).
Regarding `COc1cc2c3cc1Oc1cc(ccc1O)C[C@@H]1c4c(cc(OC)c(O)c4Oc4ccc(cc4)C[C@@H]3[N+](C)(C)CC2)CC[N+]1(C)C`, the growth inhibition is -23.2% (inactive).
To `CC(C)(CN1CCCCC1)C(=O)CC(SCCN)c1ccc(Cl)cc1` (stereo not given) belongs 27.8% (inactive); to `COc1cc(OC)c(I)cc1Cl`, -10.1% (inactive); to `CCCCN1CCC(N)=NC1=O`, 10.1% (inactive).
For the compound `CCO/C(C)=N\OC(=O)C(F)(F)F`, the growth inhibition was -0.1% (inactive).
The figure for `COC(=O)c1nnn(-c2ccc(Cl)cc2C)c1C(=O)c1ccc(OC)cc1` is -33.4% (inactive).
The figure for `CC(O)CNc1nc(N)[nH]c(=O)c1[N+](=O)[O-]` (stereo not given) is 4.45% (inactive).
The figure for `CC1=NN(c2ccc(S(=O)(=O)O)cc2)C(=O)C1N=Nc1ccc(-c2ccc(N=Nc3ccc(O)c(C(=O)O)c3)c(C)c2)cc1C` (stereo not given) is 17.6% (inactive).
In the case of `O=C(O)c1cc([N+](=O)[O-])cc([N+](=O)[O-])c1-c1ccccc1`, the growth inhibition was -10.4% (inactive).
On to `N#Cc1c(N2CCCC2)nsc1Nc1ccc(F)cc1`, for which the growth inhibition is 2.6% (inactive).
The figure for `CC(C)CCO/N=C(\N)N=C(N)N` is -17.4% (inactive).
